Structures can show the parent of a compound that is named as a salt.
What was measured:
Details in all cases: incubation time: 27 h, anaerobic, 37 °C;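 for the amine columns active = adjusted P below 0.05 in both replicates with a change the same way and a mean fold change under 0.8 or over 1.25; inactive = the rest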
[1] = system: Clostridium sporogenes DSM 1664; assay: growth (OD595) fold change vs plate DMSO controls (fold change (ratio)); higher = more growth
Outline: (§1)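 To obtain OD, 595 nm absorbance readings were blank-subtracted, corrected for compound background using 20 µM compound solutions in water, and multiplied by a calibration factor of 5. They came from 96-well mGAM cultures grown anaerobically for 27 h at 37 °C and shaken before reading. Growth is the fold change relative to the median of plate DMSO controls. Two biological replicates were averaged, and fold changes above 1.5 were set to NA.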

Escherichia coli IAI1 [2] = assay: as above
Outline: as §1

[3] = system: Klebsiella aerogenes DSM 30053; assay: as above
Outline: as §1

[4] = system: Ruminococcus gnavus DSM 108212; assay: as above
Outline: as §1

[5] = system: Klebsiella aerogenes DSM 30053; assay: fold change of Histamine concentration vs plate DMSO controls (fold change (ratio)); higher = more amine produced, active = hit call of the paper (significant change in both replicates, either direction)
Outline: (§2)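 Extracts of whole anaerobic mGAM cultures were analysed for amines by LC–triple-quadrupole MS with dynamic MRM and external calibration curves, with drift corrected within batch. Four gut strains were grown at 37 °C for 27 h in 80 µL wells with compounds at 20 µM final, sweeteners at 50 µM final. Each value expresses fold change over plate DMSO controls. The average of 2 biological replicates is shown.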

[6] = system: Clostridium sporogenes DSM 1664; assay: fold change of Tryptamine concentration vs plate DMSO controls (fold change (ratio)); higher = more amine produced, active = hit call of the paper (significant change in both replicates, either direction)
Outline: as §2

[7] = system: Ruminococcus gnavus DSM 108212; assay: as above
Outline: as §2

Escherichia coli IAI1 [8] = assay: fold change of Putrescine concentration vs plate DMSO controls (fold change (ratio)); higher = more amine produced, active = hit call of the paper (significant change in both replicates, either direction)
Outline: as §2

[9] = system: Klebsiella aerogenes DSM 30053; assay: as above
Outline: as §2

Escherichia coli IAI1 [10] = assay: fold change of Cadaverine concentration vs plate DMSO controls (fold change (ratio)); higher = more amine produced, active = hit call of the paper (significant change in both replicates, either direction)
Outline: as §2

[11] = system: Klebsiella aerogenes DSM 30053; assay: as above
Outline: as §2

[12] = system: Ruminococcus gnavus DSM 108212; assay: fold change of 2-Phenylethylamine concentration vs plate DMSO controls (fold change (ratio)); higher = more amine produced, active = hit call of the paper (significant change in both replicates, either direction)
Outline: as §2

SMILES | growth [1] | growth (Escherichia coli IAI1 [2]) | growth [3] | growth [4] | fold change of Histamine concentration [5] | fold change of Tryptamine concentration [6] | fold change of Tryptamine concentration [7] | fold change of Putrescine concentration (Escherichia coli IAI1 [8]) | fold change of Putrescine concentration [9] | fold change of Cadaverine concentration (Escherichia coli IAI1 [10]) | fold change of Cadaverine concentration [11] | fold change of 2-Phenylethylamine concentration [12]
CCC(=O)OCC(=O)[C@@]1(OC(=O)CC)[C@H](C)C[C@H]2[C@H]3[C@H]([C@@H](O)C[C@@]21C)[C@@]1(C)C=CC(=O)C=C1C[C@H]3Cl [Alclometasone dipropionate] (20 µM) | 1.15 | 1.07 | 1.01 | 0.881 | 1.04 (inactive) | 1 (inactive) | 0.947 (inactive) | 1.03 (inactive) | 1.02 (inactive) | 0.986 (inactive) | 0.997 (inactive) | 0.97 (inactive)
CCCC(=O)Nc1ncnc2c1ncn2[C@@H]1O[C@@H]2COP(=O)(O)O[C@H]2[C@H]1OC(=O)CCC [Bucladesine sodium salt] (20 µM) | 0.934 | 1.16 | 1.04 | 0.964 | 0.931 (inactive) | 0.976 (inactive) | 0.984 (inactive) | 1.06 (inactive) | 0.983 (inactive) | 1 (inactive) | 1.01 (inactive) | 0.975 (inactive)
CC(C)NCC(O)COc1cccc2[nH]ccc12 (stereo not given) [Pindolol] (20 µM) | 1.03 | 1.13 | 1.01 | 0.881 | 0.989 (inactive) | 1.07 (inactive) | 1.12 (inactive) | 1.18 (inactive) | 1.04 (inactive) | 1.21 (inactive) | 1.15 (inactive) | 1.27 (inactive)
NC(=O)c1cccnc1 [Nicotinamide] (20 µM) | 0.909 | 0.979 | 0.964 | 0.672 | 0.994 (inactive) | 0.971 (inactive) | 0.993 (inactive) | 1.02 (inactive) | 0.896 (inactive) | 1 (inactive) | 1.1 (inactive) | 0.953 (inactive)
NC[C@H]1O[C@H](O[C@H]2[C@H](O)[C@@H](O[C@H]3O[C@H](CO)[C@@H](O)[C@H](N)[C@H]3O)[C@H](N)C[C@@H]2N)[C@H](N)[C@@H](O)[C@@H]1O [Kanamycin B] (20 µM) | 1.05 | 0.89 | 0.765 | 0.976 | 0.723 (active) | 0.998 (inactive) | 0.923 (inactive) | 0.882 (inactive) | 1 (inactive) | 1.08 (inactive) | 0.978 (inactive) | 0.945 (inactive)
c1cc2ccc3ccc4ccc5cccc6c(c1)c2c3c4c56 [Benzo-[g,h,i]perylene] (20 µM) | 0.921 | 1.01 | 1.06 | 1.05 | 1.04 (inactive) | 1.02 (inactive) | 0.905 (inactive) | 1.04 (inactive) | 1.01 (inactive) | 1 (inactive) | 0.976 (inactive) | 0.88 (inactive)
CC(CCc1ccc(O)cc1)NCCc1ccc(O)c(O)c1 (stereo not given) [Dobutamine hydrochloride] (20 µM) | 1.01 | 0.997 | 0.99 | 0.938 | 1.12 (inactive) | 1 (inactive) | 1.02 (inactive) | 0.998 (inactive) | 1.01 (inactive) | 0.971 (inactive) | 0.973 (inactive) | 1.04 (inactive)
N=C(N)NCC1COC2(CCCCC2)O1 (stereo not given) [Guanadrel sulfate] (20 µM) | 0.98 | 0.972 | 0.986 | 1.16 | 1.04 (inactive) | 1 (inactive) | 1.04 (inactive) | 0.993 (inactive) | 1.04 (inactive) | 0.99 (inactive) | 1 (inactive) | 1.06 (inactive)
CCc1oc2ccccc2c1C(=O)c1ccc(O)cc1 [Benzarone] (20 µM) | 1 | 1.1 | 1.09 | 1.11 | 0.967 (inactive) | 0.933 (inactive) | 0.934 (inactive) | 1.06 (inactive) | 1 (inactive) | 1.01 (inactive) | 1.02 (inactive) | 0.956 (inactive)
C[N+](C)(C)CCOC(N)=O [Carbachol chloride] (20 µM) | 0.948 | 1 | 0.997 | 1.09 | 1.01 (inactive) | 1.07 (inactive) | 1.09 (inactive) | 0.986 (inactive) | 0.983 (inactive) | 0.957 (inactive) | 1.01 (inactive) | 1.11 (inactive)
CC1=C(/C=C/C(C)=C/C=C/C(C)=C/C(=O)O)C(C)(C)CCC1 [Retinoic acid] (20 µM) | 1.05 | 0.973 | 1.1 | 1.04 | 0.947 (inactive) | 1.03 (inactive) | 1.03 (inactive) | 1.01 (inactive) | 1.02 (inactive) | 0.989 (inactive) | 1.01 (inactive) | 0.997 (inactive)
CC(C)(C)CC(C)(C)c1ccc(O)c(Cc2ccc(Cl)cc2Cl)c1 [Clofoctol] (20 µM) | 0.000434 | 0.973 | 1.01 | 0.559 | 1.01 (inactive) | 0.0134 (active) | 0.143 (active) | 0.999 (inactive) | 1.01 (inactive) | 1.01 (inactive) | 1.01 (inactive) | 0.132 (active)
O=C(O)CNC(=O)C(CS)Cc1ccccc1 (stereo not given) [Thiorphan] (20 µM) | 1.06 | 1.02 | 1.05 | 0.855 | 0.964 (inactive) | 1.22 (inactive) | 1.04 (inactive) | 0.969 (inactive) | 0.983 (inactive) | 0.956 (inactive) | 1.02 (inactive) | 1.02 (inactive)
CC1=C(C)C(=O)C(C(CCCCCC(=O)O)c2ccccc2)=C(C)C1=O (stereo not given) [Seratrodast] (20 µM) | 0.927 | 0.998 | 1 | 0.979 | 1 (inactive) | 1.01 (inactive) | 0.908 (inactive) | 1.05 (inactive) | 1.02 (inactive) | 0.965 (inactive) | 1.01 (inactive) | 0.899 (inactive)
NS(=O)(=O)c1cc2c(cc1Cl)NCNS2(=O)=O [Hydrochlorothiazide] (20 µM) | 0.895 | 1.06 | 0.998 | 1.03 | 1.06 (inactive) | 0.949 (inactive) | 1.11 (inactive) | 1.04 (inactive) | 1 (inactive) | 0.915 (inactive) | 1.11 (inactive) | 1.27 (active)
Cc1c(N(C)CS(=O)(=O)O)c(=O)n(-c2ccccc2)n1C [Dipyrone sodium salt] (20 µM) | 1.02 | 1.14 | 1.07 | 1.13 | 0.958 (inactive) | 1.11 (inactive) | 1.03 (inactive) | 1.05 (inactive) | 0.957 (inactive) | 0.991 (inactive) | 1.02 (inactive) | 1 (inactive)
CC(C)OC(=O)CCC/C=C\C[C@@H]1[C@@H](CC[C@@H](O)CCc2ccccc2)[C@H](O)C[C@@H]1O [Latanoprost] (20 µM) | 0.975 | 1 | 0.984 | 1.44 | 1.11 (inactive) | 0.828 (inactive) | 0.542 (active) | 0.928 (inactive) | 1.04 (inactive) | 0.939 (inactive) | 1 (inactive) | 0.649 (inactive)
CCOC(=O)c1ccc(N)cc1 [Benzocaine] (20 µM) | 1.09 | 1.03 | 1.08 | 1.02 | 0.954 (inactive) | 1.1 (inactive) | 1.06 (inactive) | 0.92 (inactive) | 0.969 (inactive) | 1 (inactive) | 1.01 (inactive) | 1.1 (inactive)
N[C@@H]1CCCCN(c2c(F)cc3c(=O)c(C(=O)O)cn(C4CC4)c3c2Cl)C1 [Besifloxacin hydrochloride] (20 µM) | 0.0111 | 0.0312 | 0.191 | 0.266 | 0.189 (active) | 0.0464 (active) | 0.149 (active) | 0.814 (inactive) | 1.08 (inactive) | 0.267 (active) | 0.988 (inactive) | 0.166 (active)
CN1CCC(=C2c3ccccc3Sc3ccccc32)CC1 [Pimethixene maleate] (20 µM) | 1.13 | 0.985 | 0.967 | 1.26 | 1.02 (inactive) | 1.01 (inactive) | 0.87 (inactive) | 0.974 (inactive) | 0.991 (inactive) | 1.02 (inactive) | 0.993 (inactive) | 0.865 (inactive)
COC(=O)[C@H](c1ccccc1Cl)N1CCc2sccc2C1 [Clopidogrel] (20 µM) | 1.01 | 1.25 | 0.982 | 0.969 | 1.06 (inactive) | 0.986 (inactive) | 0.963 (inactive) | 1.23 (inactive) | 1.02 (inactive) | 0.975 (inactive) | 0.996 (inactive) | 0.941 (inactive)
CCOC(=O)[C@H](CCc1ccccc1)N[C@@H](C)C(=O)N1[C@H](C(=O)O)C[C@H]2CCCC[C@@H]21 [Trandolapril] (20 µM) | 0.941 | 1.05 | 1.02 | 1.01 | 0.994 (inactive) | 0.989 (inactive) | 1.02 (inactive) | 1.08 (inactive) | 1 (inactive) | 0.978 (inactive) | 0.991 (inactive) | 1.02 (inactive)
O=S(=O)(O)CCS [Coenzyme M] (20 µM) | 0.917 | 1.06 | 1 | 1.01 | 1.12 (inactive) | 1.02 (inactive) | 0.951 (inactive) | 1.03 (inactive) | 1.01 (inactive) | 0.979 (inactive) | 0.986 (inactive) | 0.902 (inactive)
Cc1c(O)c(=O)n(-c2ccccc2)n1C [Antipyrine, 4-hydroxy] (20 µM) | 1.04 | 1.02 | 1.02 | 0.689 | 0.913 (inactive) | 0.985 (inactive) | 0.987 (inactive) | 1.01 (inactive) | 0.956 (inactive) | 0.973 (inactive) | 1.01 (inactive) | 0.932 (inactive)
COc1cc([C@@H]2c3cc4c(cc3[C@@H](O[C@@H]3O[C@@H]5CO[C@@H](C)O[C@H]5[C@H](O)[C@H]3O)[C@H]3COC(=O)[C@H]23)OCO4)cc(OC)c1O [Etoposide] (20 µM) | 0.285 | 1.05 | 1.2 | 0.101 | 0.858 (inactive) | 0.403 (active) | 0.248 (active) | 1.08 (inactive) | 0.982 (inactive) | 0.966 (inactive) | 1.03 (inactive) | 0.236 (active)
